Data published in PubChem BioAssay (NCI).
About 83,000 compounds went through this panel and 20% of them were active in at least one assay; those are over-represented in the sample as a whole.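 Each cell line was grown in a 96-well plate and treated with one concentration of compound for 48 hours. Values below 10 were considered active.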 Values without a mark were called inactive. Activity calls are given as the source filed them.

Experiments:
Test in all cases: NCI-60 one-dose screen, 48 h (100 = growth as untreated, 0 = no growth, -100 = all killed)
Conditions in all cases: 10 µM unless noted
[1] = system: SN12C renal
[2] = system: UO-31 renal
[3] = system: TK-10 renal
[4] = system: ACHN renal
[5] = system: CAKI-1 renal
[6] = system: CCRF-CEM leukemia
[7] = system: A498 renal
[8] = system: MOLT-4 leukemia

| Structure (SMILES) | growth [1] | growth [2] | growth [3] | growth [4] | growth [5] | growth [6] | growth [7] | growth [8] |
| --- | --- | --- | --- | --- | --- | --- | --- | --- |
| CSc1nc(NCCCNc2ccnc3cc(Cl)ccc23)cc(-c2ccccc2)n1 | 79.5% | 42.3% | 75.7% | 92.2% | 54.1% | 47% | – | – |
| CC/C(=C(\c1ccc(O)cc1)c1ccc(OCCN(C)CCN(C)C(=O)CCCCC(=O)c2c(C)[nH]c(/C=C3\N=C(c4ccc[nH]4)C=C3OC)c2C)cc1)c1ccccc1 | 82.9% | 55.8% | 119% | 92.5% | 78.5% | 45.6% | 66.5% | 56% |
| O=C1CC(c2nc3ccccc3[nH]2)CN1C1CCCCC1 (stereo not given) | 108% | 78.4% | 99.6% | 106% | 94.2% | 111% | 79.7% | 102% |
| O=C1Nc2ccccc2C12CC(c1ccc(Cl)cc1)=NN2 (stereo not given) | 88.8% | 69.2% | 115% | 91% | 74.6% | 88.3% | 99.6% | 83.8% |
| CC1=C(NCCN2CCCC2)C(=O)c2c(OCc3cccc(Cl)c3)cccc2C1=O | 75.2% | 52.7% | 74.1% | 89.1% | 53.7% | 54.9% | 47.4% | 51.5% |
| O=C1Nc2ccccc2C12CC(c1ccccc1)=NN2 (stereo not given) | 68.6% | 57.6% | – | 59.3% | 22.8% | 49.2% | 63.7% | 38.7% |
| CC(=O)N1CC(Nc2ccc(OC(F)(F)F)cc2)=CC1=O | 56.7% | 65.7% | 51.9% | 53.4% | 30% | 11% | – | 27.1% |
| COc1ccc(/C=C2\N=C3SC=C(N)N3C2=O)cc1 | 20.4% | -4.09% (active) | 19.5% | 33% | -33% (active) | -40.2% (active) | 5.67% (active) | -15.9% (active) |
| Cn1cc(-c2nc(-c3c[nH]c4ccccc34)cs2)c2cccnc21 | 52.7% | 43.8% | 44% | 56.8% | 29.7% | 7.02% (active) | -0.249% (active) | 19.9% |
| CCCCCCCCCCCCN1CCCC(C)C1 (stereo not given) | 95.9% | 60.8% | 87.9% | 85.4% | 68.7% | 44.7% | – | 63.9% |
| COc1ccc(-c2nc(Nc3cc(C)[nH]n3)c3ccccc3n2)cc1 | 40.1% | 41% | 53.3% | 42.8% | 15.9% | 49.3% | -18.1% (active) | 69.8% |
| O=c1c2cccc3c(Nc4c(F)cccc4F)ccc(c32)c2nc3ccccc3n12 | 93.8% | 50.6% | – | 88% | 62% | 72.5% | 109% | 74.1% |
| CCCCCC(=O)N(CCCC)CCCC | 96.3% | 78.5% | 109% | 101% | 92% | 99.1% | – | 105% |
| O=C(CCCCN1CCOCC1)Nc1ccc(Cn2nnc3c2C(=O)c2nnn(Cc4ccc(NC(=O)CCCCN5CCOCC5)cc4)c2C3=O)cc1 | -46.6% (active) | 10.5% | 13.6% | -4.59% (active) | 7.17% (active) | -1.29% (active) | – | -37.3% (active) |
| O=C1/C(=C/c2ccc(Cl)cc2Cl)CN(S(=O)(=O)c2ccccc2)C/C1=C\c1ccc(Cl)cc1Cl | -47.5% (active) | -61.4% (active) | -22.2% (active) | 2.01% (active) | – | -13.2% (active) | 76.4% | 3.37% (active) |
| O=C1C[C@H](N2C(=O)c3ccccc3S2(=O)=O)C2CO[C@@H]1O2 | 91.8% | 63.7% | 92.4% | 78.2% | – | 4.58% (active) | 93.9% | 79% |
| O=C(CN1CCOCC1)Nc1ccc(Cn2nnc3c2C(=O)c2nnn(Cc4ccc(NC(=O)CN5CCOCC5)cc4)c2C3=O)cc1 | -32.1% (active) | 85.3% | 79.7% | 58.7% | 72.9% | -21.4% (active) | -39.8% (active) | -41.8% (active) |
| COc1ccc2nc3cc(Cl)ccc3c(N3CCN(c4nccc(Nc5ccccc5)n4)CC3)c2c1 | 62% | 43.7% | 65.6% | 52.1% | 51.2% | 7.71% (active) | 16.6% | 5.37% (active) |
| COc1ccc(C(=O)c2sc3nc4c(c(C(F)(F)F)c3c2N)CN(C(C)=O)CC4)cc1OC | 93.7% | 46.3% | 86% | 79.1% | 80% | 82.6% | 58.1% | 79.2% |
| COc1ccc2nc3cc(Cl)ccc3c(N3CCN(c4ccnc(N5CCOCC5)n4)CC3)c2c1 | 32.3% | 57.2% | 63.7% | 27.4% | – | -18.4% (active) | 60.6% | – |
| Cc1sc2nc3[nH]/c(=C\c4ccc(Cl)cc4)c(=O)n3c(=O)c2c1C | 98.1% | 103% | 102% | 101% | 105% | 90.2% | 99.5% | 94.1% |
| COc1ccc(-c2cnoc2-c2cc(OC)c3c(c2)OCCO3)cc1 | 9.42% (active) | 39.6% | 71.8% | 21.1% | 33.5% | -7.11% (active) | – | 6.08% (active) |
| NC1=CSC2=N/C(=C\c3ccc(Cl)cc3)C(=O)N12 | 76.8% | 58.2% | 72.8% | 88.3% | 38.8% | -13.5% (active) | 65.6% | 8.12% (active) |
| O=C1CC(c2nc3ccccc3s2)CN1C1CCCCC1 (stereo not given) | 93.5% | 70.5% | 121% | 98.5% | 89.1% | 100% | 73.2% | 90.9% |
| CCC(C)[C@@H]1NC(=O)[C@@H]2CCCN2C(=O)[C@H](Cc2ccccc2)NC(=O)[C@@H]2CCCN2C(=O)[C@H](Cc2ccccc2)NC(=O)[C@@H]2CCCN2C(=O)[C@H](Cc2ccccc2)NC1=O (stereo not given in full) | 102% | 105% | 104% | 103% | 94.1% | 92.7% | 108% | 89.7% |
| CN(C)CCCC(=O)Nc1ccc(Cn2nnc3c2C(=O)c2nnn(Cc4ccc(NC(=O)CCCN(C)C)cc4)c2C3=O)cc1 | -29.4% (active) | 94.5% | 116% | 102% | 91% | 16.8% | – | 11.4% |
| COc1cc(-c2c3sc(=O)[nH]c3nc3c2c(=O)[nH]n3C(C)C)cc2c1OCO2 | 99.4% | 96.8% | 114% | 95.8% | 88.8% | 125% | 67.1% | 104% |
| O=[N+]([O-])c1cccc(C2CC(c3ccccc3)=Nc3ccccc3S2)c1 (stereo not given) | 95.5% | 59.7% | 124% | 90.9% | 91.6% | 22.6% | 96.3% | 64.2% |
| COc1ccc2nc3cc(Cl)ccc3c(N3CCN(c4nccc(Nc5ccc(Cl)cc5)n4)CC3)c2c1 | 74% | 54.8% | 55.8% | 58.2% | 46.4% | 5.59% (active) | – | 3.98% (active) |
| COc1ccc(S(=O)(=O)NCCNc2nccc(-c3c(-c4cccc(N)c4)nc4sccn34)n2)cc1 | 95.7% | 83.2% | 115% | 95.3% | 93.8% | 101% | 91.6% | 99% |
